High-throughput results deposited in PubChem BioAssay by several laboratories.
Phagocyt inh – inhibitors of macrophage phagocytosis, primary screen, imaging, J774A.1 cells, IgG beads | J774A.1 macrophage IgG-bead phagocytosis | inhibition, % at 5 µM | 110,000 tested, 0.07% active | AID 1029, 2008;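 active = inhibition above the mean of the plate negative controls plus 5 SD, cut at about 13% in these data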;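 note: phagocytic index as fraction of beads internalized from green versus red external bead signal; plate controls were DMSO negative control for no effect and cytochalasin-D positive control for full effect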
S1P2 blocker – human S1P2 receptor antagonists, primary screen, cell-based | 97,000 tested, 0.21% active | inhibition, % at 5 µM | cell-based S1P2 antagonist assay, inhibition at 5 uM | Sphingosine 1-phosphate receptor 2 (Homo sapiens), O95136; in the data active = inhibition above about 45%;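 note: CRE beta-lactamase reporter cells expressing human S1P2 stimulated with S1P; 0% = agonist at EC80 alone and 100% = agonist plus reference antagonist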
Target sequence (O95136 whole entry, looked up): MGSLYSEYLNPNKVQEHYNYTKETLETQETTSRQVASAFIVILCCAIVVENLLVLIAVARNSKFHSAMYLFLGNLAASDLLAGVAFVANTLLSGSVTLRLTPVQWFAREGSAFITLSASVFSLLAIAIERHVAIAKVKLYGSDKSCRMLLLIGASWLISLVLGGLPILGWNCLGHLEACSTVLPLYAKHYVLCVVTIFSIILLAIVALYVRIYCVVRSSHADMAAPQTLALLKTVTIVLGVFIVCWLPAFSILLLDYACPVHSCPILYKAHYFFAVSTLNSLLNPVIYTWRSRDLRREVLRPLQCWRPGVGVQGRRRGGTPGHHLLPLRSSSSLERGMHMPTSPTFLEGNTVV
GALR2 ag – GALR2 receptor agonists, primary screen, cell-based; 140,000 tested, 0.48% active; GALR2-expressing cells, agonist activation read-out; AID 803, 2007; Galanin receptor type 2 (Homo sapiens), O43603; activation, % (no concentration beside the values); in the data active = activation above about 5%, passing the limit was not always enough;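 note: 0% = vehicle buffer wells and 100% = reference agonist at full effect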
Target sequence (O43603 whole entry, looked up): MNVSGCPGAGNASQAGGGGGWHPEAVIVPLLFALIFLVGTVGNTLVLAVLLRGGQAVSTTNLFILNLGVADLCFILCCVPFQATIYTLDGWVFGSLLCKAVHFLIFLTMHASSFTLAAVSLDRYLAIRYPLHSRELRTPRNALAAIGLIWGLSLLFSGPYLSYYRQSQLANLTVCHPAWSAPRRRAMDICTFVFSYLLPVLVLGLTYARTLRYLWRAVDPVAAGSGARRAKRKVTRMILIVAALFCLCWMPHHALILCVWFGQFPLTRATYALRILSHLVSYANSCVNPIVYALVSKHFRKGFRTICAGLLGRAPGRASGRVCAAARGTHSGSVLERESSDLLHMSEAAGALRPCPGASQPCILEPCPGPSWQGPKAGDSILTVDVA
GALR2 antag – GALR2 antagonists in receptor-expressing cells, primary screen; Galanin receptor type 2 (Homo sapiens), O43603; antagonist mode; inhibition, % at 4 µM; 140,000 tested, 0.39% active; in the data active = inhibition above about 27%;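 note: cells stimulated with galanin 1-16 at roughly its EC80; 0% = agonist challenge control and 100% = basal control without agonist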
Candida biofilm – clotrimazole potentiators killing Candida biofilms, primary screen, with clotrimazole, Alamar Blue. C. albicans biofilm + clotrimazole. inhibition, % at 6 µM. 85,000 tested, 0.14% active;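 active = inhibition above 20%; inactive = inhibition below 20%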;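 note: preformed 24 hr biofilms exposed to compound for 48 hr; 0% = biofilm without compound and 100% = blank killed by clotrimazole plus chlorhexidine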
S1P2 agonist – S1P2 receptor agonists, primary screen, cell-based. activation, % at 4.5 µM. S1P2-expressing cell line, agonist reporter read-out. 97,000 tested, 0.46% active. AID 729, 2007; in the data active = activation above about 16%;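 note: 0% = vehicle low control and 100% = maximal reference agonist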
GALR2 agon conf – GALR2 agonists, retest of hits, confirmation, cell-based | shares compounds with GALR2 ag | GALR2-expressing cells, agonist activation | activation, % at 5.6 µM | 460 tested, 10% active; in the data active = activation above about 8.4%;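 note: 0% = buffer-only vehicle wells and 100% = full reference agonist response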
BLA act counter – activators of NFAT-driven beta-lactamase reporter, confirmation, counter-screen for GALR2 agonist project, CHO NFAT-bla cells, FRET readout | 460 tested, 10% active | AID 865, 2007 | shares compounds with GALR2 ag | beta-lactamase FRET activation | activation, % at 5.6 µM;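 active = activation above the screen-wide mean activation plus 3 SD, cut at about 8% in these data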;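 note: 0% = DMSO with PBS wells and 100% = thapsigargin positive control wells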
* hit, by the source's call; . = no result given. Rows were chosen to be rich in hits. Some 1.3% of all compounds tested hit in one or more screens of this group.

SMILES | Phagocyt inh | S1P2 blocker | GALR2 ag | GALR2 antag | Candida biofilm | S1P2 agonist | GALR2 agon conf | BLA act counter
COc1ccccc1-n1c(SCC(=O)c2ccc(O)cc2O)nc2cc([N+](=O)[O-])ccc21 | . | . | -1 | 15 | . | . | . | .
Cc1nn(C)c(C)c1/C=N/NC(=O)CCn1cc([N+](=O)[O-])cn1 | -4 | . | 92* | -5 | . | . | -1 | -1
COc1ccc(C2c3c(oc4ccc(Cl)cc4c3=O)C(=O)N2Cc2ccco2)cc1OC (stereo not drawn) | -1 | . | 21* | 12 | 2 | . | 7 | 5
CCOc1ncccc1C(=O)OCC(=O)Nc1ccc(-c2nc3ccc(C)cc3s2)cc1 | -1 | . | 11* | -5 | . | . | 7 | -1
Cc1cc(C)nc(/N=C(\N)N2CCCCCC2)n1 | -1 | . | 17* | -6 | . | . | -1 | -3
COc1cc([C@H]2c3[nH]c4ccccc4c3C[C@H]3C(=O)N4[C@@H](c5cc(OC)c(OC)c(OC)c5)c5[nH]c6ccccc6c5C[C@H]4C(=O)N23)cc(OC)c1OC | . | . | 9.6* | -5 | . | . | 3 | 2
COc1cc2c(cc1OC)CC(=O)N(C)CC2 | -4 | . | -2 | -2 | . | . | . | .
CCOC(=O)C1=C(C)N=C2SC(C(=O)OC)=CC(=O)N2C1c1ccc(F)cc1 (stereo not drawn) | . | 8 | 9 | 7 | . | -9 | -1 | -1
CCCCn1nc(NC(=O)c2cccs2)c2cc3ccccc3nc21 | 0 | 13 | 11 | 10 | 8 | 6 | 2 | 4
COc1ccccc1-c1cc(C(F)(F)F)nc(S(=O)(=O)CCCC(=O)N2CCOCC2)n1 | 0 | -49 | 11 | 4 | -5 | -3 | 1 | 7
O=C(CCn1c(=S)[nH]c2cc3c(cc2c1=O)OCO3)N1CCc2ccccc2C1 | 0 | -3 | -2 | -6 | 2 | -3 | . | .
O=C(CCSCCc1ccccn1)Nc1ccc(Cl)cn1 | . | 2 | 11 | -6 | 5 | -4 | -1 | 0
Cc1cc(/C=N/NC(=O)Cn2c3ccccc3c(=O)c3ccccc32)c(C)n1-c1ccccc1 | . | -9 | 10 | -18 | . | 4 | 1 | 0
Cn1nnnc1SCC(=O)NCCCc1ccccc1 | 0 | 24 | 12* | -4 | 6 | -9 | 0 | -2
COc1ccc(N(CC(=O)N/N=C/c2ccc(-c3ccc([N+](=O)[O-])cc3)o2)S(=O)(=O)c2ccc(C)cc2)cc1 | . | . | -2 | -6 | . | . | . | .
CCCCC(=O)Nc1cccc(NC(=O)c2ccc(Br)o2)c1 | 10 | 11 | 9 | 6 | 4 | -2 | -1 | -2
COC(=O)c1cc2ccsc2n1CC(=O)Nc1cc(C)cc(C)c1 | . | -5 | 10 | 0 | 0 | -2 | 2 | -2
CC(=O)NCN1CCN(CNC(C)=O)CC1 | 0 | 13 | 11 | 6 | 11 | -4 | 0 | -2
O=C(CC1Nc2ccccc2NC1=O)Nc1cc(Cl)cc(Cl)c1 (stereo not drawn) | 2 | -1 | 13* | -1 | 4 | 16 | 12* | 9.9*
O=c1oc2cc(O)ccc2c2oc3cc(O)ccc3c12 | . | . | 0 | 12 | . | . | . | .
CC1=CC(C)(C)N(C(=O)CSc2nnc(N)s2)c2cc(C)c(C)cc21 | . | -14 | 43* | -10 | . | 0 | 0 | -1
Cc1cccc(NC(=O)/C(C#N)=C/c2cn(CC(=O)NCc3ccco3)c3ccccc23)c1C | -4 | . | 29* | 6 | . | . | 11* | 8.2*
CCOC(=O)C1=C(C)NC2=C(C(=O)CCC2)C1c1cccs1 (stereo not drawn) | 0 | 2 | 0 | 2 | 9 | 0 | . | .
COc1cccc(NC(=O)Cc2c(C(=O)O)[nH]c3ccccc23)c1 | . | -6 | -1 | 0 | . | -5 | . | .
CC(=O)CCn1c(=O)n(CCC(C)=O)c(=O)n(CCC(C)=O)c1=O | . | 5 | 36* | 0 | -4 | -14 | -1 | -3
SMILES | Phagocyt inh | S1P2 blocker | GALR2 ag | GALR2 antag | Candida biofilm | S1P2 agonist | GALR2 agon conf | BLA act counter
COC(=O)c1cn(NC(=O)c2cccc(F)c2)c(=O)c2ccccc12 | 1 | 2 | 18* | 2 | 60* | -3 | -1 | -1
C/C(=N\Nc1cc(Cl)nc(C)n1)c1ccc(Cl)c(Cl)c1 | -1 | 23 | -3 | 0 | . | -6 | . | .
CCCCn1c(SCC(=O)c2cc(OC)ccc2OC)nc2cc(S(N)(=O)=O)ccc21 | 0 | . | 68* | 6 | 5 | . | 1 | 0
N#C/C(=C\c1ccc(-c2ccc(C(=O)O)cc2)o1)C(=O)NCC1CCCO1 (stereo not drawn) | -13 | . | -1 | 0 | . | . | . | .
O=C(Nc1ccc(-c2nc3ncccc3o2)cc1)c1ccco1 | -2 | 12 | 0 | -19 | 6 | -4 | . | .
O=C(N/N=C/c1ccc2c(c1)OCO2)c1ccc(Br)o1 | -7 | . | 0 | -13 | . | . | . | .
COC(=O)c1ccc(NC(=S)NCCc2cccc(C)c2)cc1 | -1 | -17 | -3 | 12 | . | -5 | . | .
CC1(C(=O)NCc2cc(F)cc(C(F)(F)F)c2)C=CC2(CCCCC2)N1C(=O)c1ccccc1 (stereo not drawn) | . | . | -1 | 4 | . | . | . | .
COC(=O)c1ccc2c(c1)C(C)(C)C(/C=C/c1ccccc1O)=[N+]2C | . | 32 | 13* | 17 | . | 5 | -2 | -7
CCn1c(SCCN2CCCCC2)nnc1-c1ccc(S(=O)(=O)N2CCOCC2)cc1 | 1 | -6 | -2 | 8 | 6 | 0 | . | .
Cc1nnc(SCC(=O)c2cc(C)n(-c3ccc4c(c3)OCO4)c2C)s1 | 0 | -5 | 10 | -8 | 9 | -5 | -1 | -2
COc1ccc(NC(=O)COC(=O)Cc2ccc(-c3ccccc3)cc2)c(OC)c1 | -8 | . | 0 | 11 | . | . | . | .
CCCCn1c(SCC(=O)N2CCC(C)CC2)nc2cc(S(N)(=O)=O)ccc21 | 0 | 17 | 1 | -3 | 9 | -5 | . | .
Cc1cc(C)c(C(N)=O)c(NC(=O)Nc2ccccc2)n1 | -1 | -3 | -2 | -11 | . | 0 | . | .
Cc1ccc(Nc2cnn(C34CC5CC(CC(CC(=O)O)(C5)C3)C4)c(=O)c2Cl)cc1 | . | -1 | 11 | -8 | -1 | -2 | -1 | -2
CC(=O)c1c(C(C)=O)c(C)n(NC(=O)c2ccc(Cl)cc2)c1C | 2 | -9 | -3 | -5 | 5 | -4 | . | .
CCc1ccc(NS(=O)(=O)c2ccc3[nH]cc(C(=O)N(C)Cc4ccco4)c(=O)c3c2)cc1 | . | -9 | 0 | -4 | . | -6 | . | .
CCCCS(=O)(=O)/C=C\C1C2C=CC(C2)C1S(=O)(=O)CCCC (stereo not drawn) | 2 | 9 | -1 | -3 | 12 | -1 | . | .
COc1ccc(NC(=O)COc2ccccc2)c(OC)c1 | 1 | 5 | 16* | 2 | 5 | -3 | -1 | -3
CCOc1ccccc1NC(=O)N1C2CCCC1CC(NC(=O)C1CC1)C2 (stereo not drawn) | . | -13 | 0 | 2 | 7 | -3 | . | .
O=C1c2cccc3c(N4CCCCC4)ccc(c23)C(=O)N1c1ccccn1 | 1 | 39 | -1 | 13 | . | -8 | . | .
